Measured values: the supplement of paper PMC6555819

Legend:
Experiment in all cases: PBM binding z-score (relative to random genomic background probes); higher = stronger binding; sequences stand for … in GC…GCGATTGACAGCGTAGAATGAAGG
[1] = tested on: FXR:RXRa (NR concentration 270 nM, RXRa partner concentration 90 nM)
How it was run: (§1)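 Probes were double-stranded and carried 34-nt variable regions with direct-repeat seeds, single-nucleotide variants, half-site ablations and random human genomic background sequences, printed on custom Agilent 4×180K protein-binding microarrays. Arrays were incubated 1 h with ligand-free nuclear receptor dimers in PBS pH 7.4, 2% milk, 0.02% Triton X-100, 1 mM DTT, 0.2 mg/mL BSA and 0.4 mg/ml salmon testes DNA. Antibodies against each partner (one per run) detected binding, and scanned fluorescence was regression-normalized. Binding z-scores use the random background probes as reference.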

[2] = tested on: LXRa:RXRa (NR concentration 270 nM, RXRa partner concentration 90 nM)
How it was run: as §1

[3] = tested on: LXRa homodimer (NR concentration 270 nM)
How it was run: as §1

[4] = tested on: LXRb:RXRa (NR concentration 270 nM, RXRa partner concentration 90 nM)
How it was run: as §1

[5] = tested on: LXRb homodimer (NR concentration 270 nM)
How it was run: as §1

[6] = tested on: PPARa:RXRa (NR concentration 270 nM, RXRa partner concentration 90 nM)
How it was run: as §1

[7] = tested on: PPARg:RXRa (NR concentration 180 nM, RXRa partner concentration 90 nM)
How it was run: as §1

[8] = tested on: PPARg:RXRa 270nM:90nM, anti-RXR (NR concentration 270 nM, RXRa partner concentration 90 nM)
How it was run: as §1

[9] = tested on: PPARg:RXRa 30nM:10nM, anti-RXR (NR concentration 30 nM, RXRa partner concentration 10 nM)
How it was run: as §1

[10] = tested on: PPARg:RXRa 90nM:30nM, anti-RXR (NR concentration 90 nM, RXRa partner concentration 30 nM)
How it was run: as §1

[11] = tested on: PPARg:RXRa DBDmut IVT, anti-RXR (DBD mutation: RXRa K156A/R161A, NR concentration 270 nM, RXRa partner concentration 90 nM)
How it was run: as §1

[12] = tested on: PPARg:RXRa IVT, anti-PPARg (NR concentration 270 nM, RXRa partner concentration 90 nM)
How it was run: as §1

[13] = tested on: PPARg DBDmut:RXRa IVT, anti-PPARg (DBD mutation: PPARg1 K132A/R137A, NR concentration 270 nM, RXRa partner concentration 90 nM)
How it was run: as §1

[14] = tested on: PPARg DBDmut IVT, anti-PPARg (DBD mutation: PPARg1 K132A/R137A, NR concentration 270 nM)
How it was run: as §1

[15] = tested on: PPARg homodimer (NR concentration 180 nM)
How it was run: as §1

[16] = tested on: PXR:RXRa (NR concentration 270 nM, RXRa partner concentration 90 nM)
How it was run: as §1

[17] = tested on: PXR homodimer (NR concentration 270 nM)
How it was run: as §1

[18] = tested on: RARa:RXR (NR concentration 270 nM, RXRa partner concentration 90 nM)
How it was run: as §1

[19] = tested on: RARa homodimer (NR concentration 270 nM)
How it was run: as §1

[20] = tested on: RARb:RXRa (NR concentration 270 nM, RXRa partner concentration 90 nM)
How it was run: as §1

Sequence | PBM binding z-score [1] | PBM binding z-score [2] | PBM binding z-score [3] | PBM binding z-score [4] | PBM binding z-score [5] | PBM binding z-score [6] | PBM binding z-score [7] | PBM binding z-score [8] | PBM binding z-score [9] | PBM binding z-score [10] | PBM binding z-score [11] | PBM binding z-score [12] | PBM binding z-score [13] | PBM binding z-score [14] | PBM binding z-score [15] | PBM binding z-score [16] | PBM binding z-score [17] | PBM binding z-score [18] | PBM binding z-score [19] | PBM binding z-score [20]
CGTCAAAGTTCACCTAAGGTAACGTAAAGCACGC | 6.94 | 6.74 | 3.99 | 4.24 | 1.27 | 5.11 | 5.63 | 5.75 | 2.48 | 4.52 | 0.554 | 2.63 | 0.556 | 0.77 | 3.35 | 5.29 | 3.14 | 4.17 | 0.893 | 5.21
CCTACTGTGCCATTCAGAGGTCATTGATCATATG | 2.84 | 4.75 | 6.87 | 4.59 | 1.67 | 3.96 | 1.74 | 2.71 | 0.936 | 1.83 | 3.76 | 3.54 | 0.945 | 0.536 | 2.73 | 4.89 | 2.63 | 4.4 | 1.62 | 3.08
ATCGAAAGGTCGAAGGAGAGTATACCCACCCGAA | 4.01 | 3.28 | 0.14 | 2.48 | 0.895 | 3.8 | 2.15 | 2.57 | 1.14 | 2.01 | -0.0352 | 1.35 | 0.946 | 0.145 | 1.41 | 2.39 | 0.0516 | 3.11 | 0.728 | 3.62
CCTTACGGGTCACTCCAGGTTCTAGCATCGGAGT | 4.8 | 4.87 | 0.141 | 2.7 | -0.137 | 4.28 | 2.96 | 3.49 | 0.999 | 2.15 | 2.92 | 3.24 | 0.0574 | -0.343 | 1.37 | 3.13 | -0.323 | 3.39 | 0.55 | 3.63
AGTCAAAATTCACTAGGTAACGTAAGATTCAGCT | 0.492 | 0.568 | 0.177 | 0.0874 | 0.267 | 0.989 | 0.791 | 0.81 | 0.61 | 1.03 | 1.45 | 2.58 | 1.21 | 0.716 | 1.09 | 0.12 | 0.568 | 1.48 | 1.44 | 0.258
GCTGCTAGGTCATGTTGGTCAGCTAACGGGTACG | 3.46 | 2.59 | 0.616 | 1.75 | 0.329 | 3.03 | 1.62 | 2.3 | 0.174 | 1.38 | 4.28 | 3.3 | 0.275 | 1.15 | 2.55 | 1.49 | -0.31 | 2.42 | 0.287 | 3.69
